# Results filed as inconclusive are left out. Where a call stands in place of a potency, no number is given. The source made the active and inactive calls. The call rests on the fitted dose curve; in most records, active means well fitted inhibition curve with a large enough effect; inconclusive means small, poorly fitted or top-dose-only effect; inactive means flat fitted curve, though single readings scatter.
# Target: Dual specificity protein kinase CLK4 (Homo sapiens) (UniProt Q9HAZ1)
# Test: qHTS Assay for Inhibitors of CDC-like Kinase 4 (ADP-Glo Assay) (AID 1771); further: nearly all actives have a fitted effect of over 70% in size
# Settings: recombinant CLK4, ADP-Glo luminescence; series mostly up to 80 µM
# Procedure: NIH Molecular Libraries Probe Production Centers Network [MLPCN] NIH Chemical Genomics Center [NCGC] MLPCN Grant: 1R03MH084827-01 Assay Submitter (PI): Tom Misteli NCGC Assay Overview: Clk4 (Invitrogen, cat# PV3839) was assayed using ATP and the RS repeat peptide (AnaSpec cat # 61722) as substrates. In the assay, the ADP levels were detected using Promega ADP-Glo technology wherein the remaining ATP from the kinase reaction is first depleted with an ATPase reagent followed by a reagent that contains and enzyme which converts the ADP produced to ATP as well as Ultra-Glo luciferase and D-luciferin which generates a bioluminescence signal from the ATP. The positive control for the assay was TG003 (Sigma-Aldrich, cat# 300801-52-9) which has been described as an inhibitor of Clk 4[1].
# NCGC Assay Protocol Summary: Two uL/well of substrate-buffer solution (100 uM RS peptide, 1 uM ATP, 1x ADP-Glo Buffer A, 2 mM MgCl2, 0.5 mM EGTA, 2.5 mM DTT, 0.01% Triton X-100, final concentrations) was dispensed into 1536-well plates (Greiner, solid white, medium binding assay plates) with the Aurora Discovery BioRAPTR Flying Reagent Dispenser (FRD; Beckton-Dickenson). Twenty-three nanoliter of compound and control solutions were transferred to the assay plate using a Kalypsys pin-tool followed by 0.5 uL/well Clk4-buffer solution (25 nM Clk4, 1x ADP-Glo Buffer A, 2 mM MgCl2, 0.5 mM EGTA, 2.5 mM DTT, 0.01% Triton X-100 final concentration) dispensing for a total kinase reaction volume of 2.5 uL/ well. After 1 hr of room-temperature incubation, 2.5 uL ADP-Glo reagent was added and incubated at room temperature for 45 min to stop the kinetic reaction and degrade residual ATP. The ADP product was then converted to ATP by adding 5 uL per well of ADP-Glo Reagent II to yield a total assay volume of 10 uL/ well. Luminescence was detected after 30 min room temperature incubation with the Perkin Elmer Viewlux.
# Potency means the concentration at half of the fitted maximal effect.
# Sequence of Dual specificity protein kinase CLK4 (Homo sapiens) (Q9HAZ1 whole entry, looked up): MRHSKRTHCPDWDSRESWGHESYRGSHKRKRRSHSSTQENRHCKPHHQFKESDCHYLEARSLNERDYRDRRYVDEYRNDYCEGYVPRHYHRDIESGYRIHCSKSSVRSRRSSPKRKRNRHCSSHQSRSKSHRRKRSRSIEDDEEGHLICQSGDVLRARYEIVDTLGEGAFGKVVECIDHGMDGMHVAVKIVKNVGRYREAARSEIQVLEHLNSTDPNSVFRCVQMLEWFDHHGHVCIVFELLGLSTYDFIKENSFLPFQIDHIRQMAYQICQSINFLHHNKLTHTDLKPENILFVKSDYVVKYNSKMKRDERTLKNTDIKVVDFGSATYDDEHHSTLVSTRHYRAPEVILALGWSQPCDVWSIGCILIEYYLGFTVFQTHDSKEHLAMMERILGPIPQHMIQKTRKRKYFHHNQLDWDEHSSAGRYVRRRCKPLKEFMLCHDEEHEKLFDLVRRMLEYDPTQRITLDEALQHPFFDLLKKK
row,Compound,Potency
1,Cc1nc2cnc(N3CCN(C)CC3)nc2n(C2CC2)c1=O,inactive
2,CC(=O)NCCNc1nc(-c2ccccc2C)nc2ccccc12,15.8 µM (active)
3,Cn1c(=O)c(-c2cc(F)cc(F)c2)nc2cnc(Nc3ccccc3)nc21,inactive
4,Cn1c(=O)c(-c2ccccc2)nc2cnc(OCc3ccccc3)nc21,inactive
5,N#Cc1ccccc1-c1ccc2ncnc(NCc3ccccc3)c2c1,7.94 µM (active)
6,N#CCCn1c(=O)c(-c2ccccc2)nc2cnc(N3CCOCC3)nc21,inactive
7,CN(Cc1ccco1)c1cc(-c2ccccc2C(F)(F)F)ncn1,inactive
8,O=c1c(-c2cccc(Cl)c2)nc2cncnc2n1Cc1ccccc1,inactive
9,COc1ccccc1-c1cc(N(C)Cc2ccco2)ncn1,35.5 µM (active)
10,CNc1ncncc1-c1ccccc1C(F)(F)F,inactive
11,COc1cccc(Cn2c(=O)c(-c3cc(F)cc(F)c3)nc3cnc(N4CCOCC4)nc32)c1,inactive
12,COc1cccc(Cn2c(=O)c(-c3cn(C)c4ccccc34)nc3cnc(N4CCOCC4)nc32)c1,inactive
13,Cc1nc2cnc(N3CCN(C)CC3)nc2n(C[C@H]2CCCO2)c1=O,inactive
14,CCNc1ncc2nc(-c3cn(C)c4ccccc34)c(=O)n(Cc3ccc(F)cc3)c2n1,inactive
15,CCNc1ncc2nc(-c3cn(C)c4ccccc34)c(=O)n(CCC#N)c2n1,inactive
16,Cc1cnc(CNc2nc(-c3ccccc3C)nc3ccccc23)cn1,inactive
17,COCCNc1nc(-c2ccoc2)nc2ccccc12,inactive
18,COc1cccc(Nc2ncc3ncc(=O)n(C)c3n2)c1,1 µM (active)
19,CCNc1ncc2nc(CCc3ccccc3)c(=O)n(Cc3ccc(F)cc3)c2n1,inactive
20,Cn1c(=O)c(-c2ccc(Cl)cc2)nc2cnc(N3CCNCC3)nc21,inactive

row,Compound,Potency
1,COc1cccc(Nc2ncc3nc(-c4ccc(Cl)cc4)c(=O)n(C[C@H]4CCCO4)c3n2)c1,inactive
2,N#Cc1cccc(-c2ccc3ncnc(NC4CCNCC4)c3c2)c1,14.1 µM (active)
3,COc1ccc(-c2nc3cnc(OC)nc3n(C)c2=O)cc1,inactive
4,CN1CCN(c2ncc3nc(-c4ccc(Cl)cc4)c(=O)n(C)c3n2)CC1,inactive
5,CN1CCN(c2ncc3nc(-c4cn(C)c5ccccc45)c(=O)n(CCc4ccccc4)c3n2)CC1,inactive
6,COc1ccc(CNc2ccnc(-c3ccccc3OC)n2)c(OC)c1,inactive
7,Cc1cnc(CNc2nc(-c3ccccc3C(F)(F)F)nc3ccccc23)cn1,inactive
8,CN(C)c1ncc2nc(-c3ccc(F)cc3)c(=O)n(-c3ccccc3)c2n1,inactive
9,COc1ccc2[nH]cc(CCNc3ncncc3-c3cccc(NS(C)(=O)=O)c3)c2c1,35.5 µM (active)
10,COc1ccccc1CNc1nc(-c2cccnc2)nc2ccccc12,10 µM (active)
11,COc1ccc(-n2c(=O)c(-c3ccc(F)cc3)nc3cnc(N4CCNCC4)nc32)cc1,inactive
12,COc1ncc2nc(-c3ccc(Cl)cc3)c(=O)n(CCC#N)c2n1,inactive
13,Cc1cnc(CNc2ncnc3ccc(-c4cccc(NS(C)(=O)=O)c4)cc23)cn1,15.8 µM (active)
14,c1csc(CNc2ccnc(-c3ccc4c(c3)OCO4)n2)c1,22.4 µM (active)
15,COc1cccc(-c2ccc3ncnc(NCCNC(C)=O)c3c2)c1,0.447 µM (active)
16,N#CCCn1c(=O)c(-c2cc(F)cc(F)c2)nc2cnc(N3CCOCC3)nc21,inactive
17,COc1cccc(-c2cc(NCc3ccccc3OC)ncn2)c1,28.2 µM (active)
18,CN(Cc1ccco1)c1cc(-c2cccc(NS(C)(=O)=O)c2)ncn1,8.91 µM (active)
19,CCNc1ncc2nc(-c3ccc(F)cc3)c(=O)n(Cc3ccc(F)cc3)c2n1,inactive
20,CN1CCN(c2ncc3nc(-c4cn(C)c5ccccc45)c(=O)n(C)c3n2)CC1,inactive
